High-throughput results (PubChem BioAssay)
ClpP mod – qHTS Assay for Activators of ClpP; AID 651965, 2013; Potency, µM (doses to about 57.5 µM), without a hit: top-dose activity change, negative = active; 340,000 compounds, 1.9% hits; purified B. subtilis ClpP, FRET peptide cleavage, 20 min; active means well fitted falling curve with a large enough effect; inconclusive means small, poorly fitted or top-dose-only effect; inactive means no such curve, though single readings can be large or run the other way; further: potency means the concentration at half of the fitted maximal effect; the source files actives as falling curves though it sought activators and does not explain the sign; nearly all actives have a fitted effect of over 65% in size
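FRET quenching reversal measured ClpP activation: 10 microg/mL B. subtilis ClpP at pH 8 with the FRET-FV decapeptide, read at 430 nm after 320 nm excitation. The 20-min minus 0-min signal was scaled between DMSO/no-enzyme wells and ADEP (5.8 microM final).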
Sfp PPTase inh – inhibitors of Bacillus subtilis Sfp phosphopantetheinyl transferase; Potency, µM, without a hit: largest response in the series, negative = inhibition, most hits filed as inhibitors; Biochemical Sfp PPTase activity, qHTS; AID 1490; 310,000 compounds, 3.5% hits;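 further: the enzyme is Sfp with the accession as filed and its product quenches rhodamine fluorescence; potency means the concentration at half of the fitted maximal effect; 0% = enzyme reaction without inhibitor and -100% = no enzyme wells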
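Compounds were incubated with enzyme (final 15 nM) for 15 min at room temperature before substrate addition started the reaction. Fluorescence at 525 nm excitation, 598 nm emission was recorded immediately and after 30 minutes.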
uPA generation – cell surface uPA generation inhibition; cell surface uPA generation assay, qHTS; Potency, µM (highest dose often 38.3 µM), for the others: at the top dose activity change, negative = inhibition, hits mostly inhibitors; 330,000 compounds, 0.31% hits; AID 540303; active means well fitted inhibition curve with a large enough effect; inconclusive means small, poorly fitted or top-dose-only effect; inactive means no such curve, though single readings can be large or run the other way; tested in mouse RAW 264.7 cells; further: potency means the concentration at half of the fitted maximal effect; on the % scale 0 is the no-effect control and ±100 the full control effect; nearly all actives have a fitted effect of over 55% in size
TCR act – activators of T cell receptors. AID 504894. primary human leukocytes, anti-CD3, IL-2 HTRF, 48 h. 330,000 tested, under 10 active. Potency, µM (titrated, usually from 9.22 µM), without a hit: top-dose activation of IL-2 secretion, actives largely listed as activators; further: % of control where 0% means no effect
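Primary human leukocytes were stimulated with a-CD3 beads plus compounds for 48 hr without co-stimulation; secreted IL-2 was quantified by HTRF using a-IL-2-K (europium cryptate) and a-IL-2-d2, excited at 320nm with acceptor emission read at 665nm.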
* marks the source's active call; other numbers are inactive results; ? = inconclusive; / = no result given; ! = not confirmed by another sample; [ ] = dose if it differs, or a comment. An excerpt weighted towards active compounds, which were near 4.2% of everything screened. Unless noted, the call rests on the fitted dose curve; in most records, active means well fitted curve in the direction sought with a large enough effect; inconclusive means small, poorly fitted or top-dose-only effect, or another doubt; inactive means no such curve, though single readings can be large; an effect the other way counts as inactive or inconclusive.

SMILES	ClpP mod	Sfp PPTase inh	uPA generation	TCR act
COc1ccccc1NC(=O)CSC1=NC(=O)C(NC(C)=O)C(=O)N1 (configuration not stated)	28.2µM*	-1.2%	-7.3%	-10.8%
O=C(O)CSc1nnc(-c2cc3ccccc3o2)n1-c1ccccc1	22.4µM*	-4.8%	0.8%	0.8%
Cc1cc(Cn2nc(C(=O)NCC3CC3)cc2-c2ccccc2)on1	0.8%	/	-2.8%	-39.8%
O=C(O)c1ccc(N/N=C/C2=C(N3CCOCC3)C(=C\c3ccccc3)/CC2)cc1	/	50.1µM*	2.3%	2.5%
Cc1ccc(N2C(=O)CC(Nc3ccc(Cl)c(S(=O)(=O)N(C)C)c3)C2=O)c(C)c1 (configuration not stated)	-0.7%	-7.0%	-19.8%	4.2%
COc1ccccc1Oc1nc2c(c(=O)n(Cc3ccccc3F)c(=O)n2C)n1C	-1.3%	8.91µM*	4.1%	-1.3%
Cc1nn(Cc2ccccc2Cl)c(C)c1N	-1.3%	14.5%	9.2%	3.2%
Cc1cccc(-c2nc(CS(=O)CC(=O)N3CCc4ccccc4C3)c(C)o2)c1 (configuration not stated)	0.5%	39.8µM*	-11.6%	-8.0%
Cc1nnc(C)n1/N=C/c1ccccc1	-1.7%	23.8%	-2.3%	4.0%
O=C(O)Cc1csc(NC(=O)c2ccco2)n1	-2.1%	?	-2.3%	3.1%
O=C(NCc1ccccc1)C(c1ccccn1)N(C(=O)c1csnn1)c1ccccc1F (configuration not stated)	/	12.6%	3.6%	-10.2%
CC1=C(C(=O)O)N2C(=O)C(NC(=O)c3nn(C)cc3Cl)C2SC1 (configuration not stated)	-2.7%	39.8µM*	2.8%	-3.8%
O=c1[nH]cnc2sc(-c3ccccc3)cc12	31.6µM*	8.6%	-26.6%	4.3%
CCCCCCNC(=O)Cc1c(O)c2ccccc2[nH]c1=O	28.2µM*	-30.8%	2.5%	-2.5%
COc1cc(/C=C2/C(=O)NN(c3cccc(C)c3)C2=O)ccc1OC(=O)c1ccco1	1.9%	44.7µM*	0.2%	-2.5%[46.1 µM]
CC(C)Oc1ccc(C(=O)N/N=C/c2ccc(-c3ccc(S(=O)(=O)Nc4ncccn4)cc3)o2)cc1	14.1µM*	79.4µM*	2.6%	1.3%
Nc1ccn([C@@H]2O[C@H](C(=O)N[C@H](CO)Cc3ccccc3)[C@@H](O)[C@H]2O)c(=O)n1	-3.5%	/	/	/
CCCCCC(=O)Nc1nnn(CCC)n1	-0.7%	5.7%	/	-2.4%
COC(=O)c1cc2occc2n1CC(=O)Nc1ccc(C(C)C)cc1	-2.5%	/	/	/
Cc1cccn2c(=O)c3cc(C(=O)NCCN4CCOCC4)c(=N)n(CCc4ccccc4)c3nc12	3.16µM*	-4.6%	1.4%	-1.2%
CCOc1ccc(N)c(SSc2cc(OCC)ccc2N)c1	-2.0%	2.82µM*	-7.8%	4.8%
COCCn1c(=O)c(-c2ccc(OC)cc2)nc2cnc(OC)nc21	/	11.2%	/	/
CCOc1cc(S(=O)(=O)N2CC=C(c3ccc(F)cc3)CC2)c(OCC)cc1-n1cnnn1	?	3.5%	2.3%	2.0%
CC(NC(=O)c1ccc2nc(Cc3cccc(Cl)c3)oc2c1)c1ccncn1 (configuration not stated)	0.1%	/	/	/
O=C(NC1CCCCCC1)c1c(O)c2ccccc2[nH]c1=O	-7.2%	6.7%	-1.0%	3.1%
SMILES	ClpP mod	Sfp PPTase inh	uPA generation	TCR act
O=C(CSc1nnc(-c2ccco2)n1-c1ccccc1)NCC1CCCO1 (configuration not stated)	31.6µM*	12.1%	4.9%	-1.9%
COc1ccc(Cl)cc1C(=O)O/N=C(\N)c1ccccn1	10.7%	6.6%	10µM*	-11.3%
Cc1ccc2c(-c3csc(N)n3)c[nH]c2c1	/	-19.4%	/	/
CCNc1nnc(-c2ccncc2)s1	-14.5%	7.1%	0.3%	8.0%
Cc1ccc(C)c(S(=O)(=O)c2nnn3c2nc(NC2CCCC2)c2sccc23)c1	31.6µM*	/	/	/
CCCCN(CC)C(=O)c1ccc2c(c1)NC(=O)c1ccccc1S2	-0.3%	/	/	/
CON/C=N/C(=S)Nc1ncc(C(F)(F)F)cc1Cl	/	11.2µM*	-3.8%	-1.6%
CC(=O)c1nn(-c2ccc(OC(F)(F)F)cc2)nc1Nc1ccc(Cl)cc1	2.8%	/	/	/
CC(C)OC(=O)CC1C(=O)NCCN1C(=S)NC(=O)c1cccs1 (configuration not stated)	/	56.2µM*	2.0%	2.2%
CCOC(=O)c1oc2c(O)c(O)ccc2c(=O)c1-c1nncn1-c1ccccc1	22.4µM*	?	3.9%	2.3%
COc1cccc(C(=O)N2CCN(C3CCN(Cc4ccccc4)CC3)CC2)c1OC	/	79.4µM*	-2.3%	5.6%
COc1ccc(CCNc2oc(COc3ccc(F)cc3)nc2C#N)cc1	0.2%	17.7%	1.4%	0.3%
COc1ccc(CCN(Cc2ccccn2)C(=S)Nc2cccc(SC)c2)cc1OC	/	44.7µM*	-0.3%	-0.3%
CNCCCC12CCC(c3ccccc31)c1ccccc12	2.4%	89.1µM*!	-27.5%	-1.0%
COc1ccc(-c2nsc(SCC(=O)NCC3CCCO3)n2)cc1 (configuration not stated)	2.1%	-1.3%	-2.7%	2.0%
COc1cccc(OCC(=O)Nc2nnc3n2CCS3)c1	-1.0%	/	/	/
COCCN(CC(=O)Nc1cccc(C)c1C)C(=O)C1(c2ccc(Cl)cc2)CCC1	0.3%	/	-41.3%	6.5%
Cc1nnc(NC(=O)CSc2ccc(-c3cccnc3)nn2)s1	/	39.8µM*	-3.8%	-6.4%
O=C(N/N=C/c1ccccc1)c1ccc2c(c1)OCO2	0.5%	17.8%	?	-5.9%
NC(=S)N/N=C/c1ccc(-c2cc(Cl)cc(Cl)c2)o1	27.5%	50.1µM*	-4.3%	8.0%
COc1cc(NC(=O)C2CCN(S(=O)(=O)c3c(C)noc3/C=C/c3ccccc3F)CC2)cc(OC)c1OC	0.6%	/	/	/
C[C@@H](NC(=O)c1nc[nH]c1C(=O)N(C)Cc1ccccc1)c1ccccc1	1.6%	/	7.5%	8.9%
CCCCNC(=O)Nc1nnc(-c2ccccc2)o1	14.1µM*	-1.0%	-6.0%	2.9%
COc1cc(/C=C/C(=O)c2c(O)ccc3c(C)cc(=O)oc23)ccc1O	28.2µM*!	-16.0%	-14.9%	2.5%
O=C(O)CCc1ccc(-c2cccs2)n1CCC(=O)O	-12.3%	7.94µM*	1.6%	1.4%
SMILES	ClpP mod	Sfp PPTase inh	uPA generation	TCR act
O=C(Nc1ccccc1F)c1ccc(C(=O)c2ccccc2)cc1	0.9%	4.4%	-2.5%	-2.8%
COc1ccc(-c2cn(Cc3ccc(C)cc3)nn2)cc1	0.8%	16.9%	-5.1%	-1.0%
CCC(CC)NC(=O)C1CC(=O)N(CCc2ccc(F)cc2)C1 (configuration not stated)	2.4%	3.9%	-1.8%	/
Cc1cccc(-n2c3nc(=O)[nH]c(=O)c-3cc3cc([N+](=O)[O-])ccc32)c1	-10.4%	-17.6%	-12.9%	-1.0%[46.1 µM]
O=S(=O)(c1ccccc1)n1ccc(-c2cnc(-c3ccccc3)s2)n1	14.1µM*	-6.5%	-0.9%	-0.5%
CCCC(C(=O)NCC1CCCO1)N(Cc1ccco1)C(=O)CNS(=O)(=O)c1ccccc1 (configuration not stated)	25.1µM*	8.0%	-1.9%	10.3%
Cn1c(=O)c2c([nH]c(=S)n2CCCc2ccccc2)n(C)c1=O	/	50.1µM*	6.4%	3.7%
Clc1ccccc1Cn1c(/C=C/c2ccco2)nc2ccccc21	28.2µM*	50.1µM*	-6.2%	-1.4%[46.1 µM]
